The whole screen tested about 69,000 compounds, of which about 8,600 (12%) showed an effect of 50% or more. Many of the other results were omitted from the sample, so strong results are more common in it than they were.

The test deals with Plasmodium berghei. The test is described as follows: Screen against P. berghei liver stage (PbLuc), transformed with Luciferase, at 10uM. The conditions noted are these: tested at 10 uM. The class given is functional, HepG2.
In the case of `Cc1cnc(N2CCc3cc(C(=O)O)c(N(C)C)nc3CC2)nc1`, the INHIBITION stood at 31.2%.
The figure for `CN(Cc1cc(C(C)(C)C)n[nH]1)C(=O)c1cn2ccsc2n1` is -11.5%.
Turning to `Cc1cnn(CC2CN(CC(=O)NCc3ccco3)CCO2)c1` (stereo unspecified), the INHIBITION amounted to 11.2%.
The figure for `O=C(Cc1ccccc1Cl)Nc1cc(N2CCCC2)ncn1` is -12.1%; for `CCOc1ccc(C(F)(F)F)cc1NCc1nc(C)c(C)o1` it is 65.6%.
`COc1cccc(-c2noc3c2CN(c2nc(C)ncc2C)CC3)c1`: the INHIBITION is on record as 80%.
As to `Cn1c(CN2CCOC(Cn3cncn3)C2)nc2ccccc21` (stereo unspecified), the INHIBITION was found to be -4.93%.
The figure for `O=C(CCNC(=O)C1CCCC1)NCc1ccccc1Cn1ccnc1` is 7.27%; for `CCOc1ccc(C(=O)CCC(=O)N(C)Cc2nc(C)c[nH]2)cc1C` it is 63.4%.
The figure for `COc1ccccc1N1CCC(CNS(=O)(=O)c2cccc(C#N)c2)C1` (stereo unspecified) is -4.94%; for `O=S(=O)(c1cccc(Cl)c1)N1C[C@@H]2CCN[C@@H]2C1` it is -14.7%; for `Cn1ccnc1CN1CCCCC1Cn1cccn1` (stereo unspecified) it is 59.7%.
Turning to `CCc1nnc2n1CCN(C(=O)c1ccnc(N(C)C)c1)C2`, the INHIBITION is 19.2%.
The figure for `O=C(CN1CCC(Nc2ncccn2)CC1)Nc1ccccc1` is 66.1%.
Turning to `COc1ncc(-c2nccn2CCN(C)C)cn1`, the INHIBITION is -13.2%.
`Nc1cc(C(=O)N2CCC3(CC2)Nc2ccccc2NC3=O)ccn1`: the INHIBITION was -31.5%.
As for `O=C(NCCCNC(=O)C1CCC1)NCCn1cccc1`, the INHIBITION is on record as 54.4%.
The figure for `O=C(NC1(c2nccs2)CCCC1)c1cc(C2CC2)[nH]n1` is 29.8%; for `O=C(Nc1ccc(F)cc1)N1C[C@@H]2C[C@H](C(=O)N3CCOCC3)[C@H](C1)O2` it is 1.58%; for `Cc1ncsc1C(=O)NCCNC(=O)OC(C)(C)C` it is -7.93%.
The figure for `COc1cc(N2CCC3(CC2)CCN(c2cccnc2)C3=O)ncn1` is 68.4%; for `O=C(c1ccco1)N1CCO[C@@H]2CNC[C@@H]21` it is 22.2%; for `CN1CCOC(CN(C(=O)CCCn2cccn2)c2nccs2)C1` (stereo unspecified) it is -14.6%.
The figure for `CCOc1ccc(C(=O)N2Cc3cnc(CC)nc3C2)o1` is -6.83%; for `CC(C)Nc1ncnc2c1CCN(c1cc(C(F)(F)F)ncn1)CC2` it is 60.3%; for `CSCCC(=O)N1CCCC(c2ncc[nH]2)C1` (stereo unspecified) it is -8.66%.
In the case of `COCCN(Cc1cccnc1)S(=O)(=O)c1ccc(F)cc1C`, the INHIBITION worked out at 26%.
Take `CC(NC(=O)c1ccc(=O)n(C)c1)c1ccc(OCC2CC2)c(F)c1` (stereo unspecified): the INHIBITION is 40.97%.
The figure for `O=C(O)CSc1nnc(-c2ccn[nH]2)n1-c1ccccc1C(F)(F)F` is 27.4%.
The figure for `Cc1cccc(CN2CCC3(CC2)CN(c2cccnc2)C(=O)CO3)n1` is 30.3%.
The figure for `COc1ccc(C)cc1-n1cnnc1C1CCCN(C)C1` (stereo unspecified) is 29.8%.
Regarding `Cc1nc2c(c(C)c1CC(=O)NCc1ccccc1F)c(=O)[nH]n2C`, the INHIBITION was 39.2%.
The figure for `Cc1nc(-c2ccc(S(=O)(=O)N3CCSC3)cc2)co1` is 39.6%.
The figure for `CC(=O)N1Cc2ccccc2CC1C(=O)Nc1cc(C)ccn1` (stereo unspecified) is 56.5%; for `O=C(CNCCn1cccn1)NCC1(c2ccccc2)CCCC1` it is -23.9%.
The figure for `COCCNC(=O)C1(c2ccc(C)c(OC)c2)CCCC1` is 21.5%; for `O=C1CN(C(=O)c2cc3ccc(Br)cc3[nH]2)CCN1` it is -56.7%; for `CSc1ncccc1C(=O)N1CCCC1c1ccc(C(=O)N(C)C)s1` (stereo unspecified) it is 65.2%.
As to `c1ccc(CN2CCC(CNc3ncnc4c3CCNCC4)CC2)cc1`, the INHIBITION was 28.7%.
The figure for `Cc1noc(C)c1CN(C)C(=O)NC(C)c1cccs1` (stereo unspecified) is -55.1%; for `Fc1ccccc1CN(CCCn1ccnc1)CC1CCOC1` (stereo unspecified) it is 1.62%; for `CC(=O)Nc1ccc(Cl)c(C(=O)N(C)C(C)c2ccncn2)c1` (stereo unspecified) it is 32.2%.
Regarding `CNC(=O)CN1CC[C@H]2CN(C(=O)c3ccoc3)C[C@H]2C1`, the INHIBITION is listed as 15.4%.
The figure for `CC(O)CN1CCN(C(=O)c2cc(Cl)cc3cccnc23)CC1` (stereo unspecified) is 2.75%; for `Cc1cc(C(=O)N2CCOC(c3nc(C(C)C)n[nH]3)C2)no1` (stereo unspecified) it is 25.1%; for `CC1(C)CN(CCC(=O)NCc2cccc(Cl)c2)CC[C@]1(C)O` it is 24.2%.
The figure for `N#Cc1ccc(CS(=O)(=O)NC(=O)COc2ccc3c(c2)CCC3)cc1` is -57.66%; for `CNC(=O)[C@H]1C[C@H]2CN(C(=O)Nc3ccc(F)cc3)C[C@@H]1O2` it is 13.4%; for `CCOc1cc(C(=O)N(C)C)ccc1NC(=O)C(C)c1ccsc1` (stereo unspecified) it is 51.5%.
The figure for `Cc1noc(C)c1CN(C)C(=O)COc1cccc(C#N)c1` is 8.08%; for `COc1ccnc(N(C)Cc2ccccc2OC(F)(F)F)n1` it is 15.2%.
With `CC(C)(C)C(=O)NCCc1cc(N2CCOCC2)nc(NC2CC2)n1`, the INHIBITION was 30.15%.
The figure for `CC1CCN(S(=O)(=O)N2CCc3sccc3C2)CC1` is 19.7%; for `COC[C@@]12CCO[C@@H]1CCN(Cc1ccccc1OC)C2` it is 51.2%.
The figure for `CN(CCc1ccccn1)C(=O)C1Cc2ccccc2CN1C` (stereo unspecified) is 20%.
For `Cc1nn(C)c(N(C)C)c1CNCc1cccc(CN(C)C)c1`, the INHIBITION turned out to be -72.2%.
As to `Cc1nccn1CCC1CCCCN1Cc1ccc(N(C)C)nc1` (stereo unspecified), the INHIBITION is -38.9%.
As to `COc1cccc(CNCc2c(C(C)C)nn(C)c2N(C)C)c1`, the INHIBITION amounted to 12.22%.
As for `COCC(C)(C)NC(=O)CC(c1ccccc1)C(F)(F)F` (stereo unspecified), the INHIBITION is on record as 29.4%.
The figure for `CSc1nccn1-c1ccc(C(=O)NCC2CC2)cc1` is 36.1%; for `COCCNC(=O)C[C@@H]1COC[C@H]2CN(C(=O)COC)C[C@@H]12` it is 13.1%; for `CN1C(=O)C2(CCN(C(=O)c3ccccc3)CC2)c2cc(F)ccc21` it is 39.4%.
The figure for `CC(C)CCn1nc(CNc2ccc(Br)cc2)nc1O` is 44.9%; for `COCC1CN(c2ncccn2)Cc2cnn(CC3CC3)c21` (stereo unspecified) it is 84.2%; for `COc1ccccc1N1CCN(C(=O)NC(C)c2nncn2C)CC1` (stereo unspecified) it is 9.14%.
Take `O=C(CN1CCC(c2ccccc2)C1)NC(=O)NCC(F)(F)F` (stereo unspecified): the INHIBITION is 36.65%.
The figure for `O=C(c1cc(Cl)c(Br)[nH]1)N1CCN(Cc2ccco2)CC1` is 63.8%; for `Cc1nc(C(=O)N2CCCC(n3cncn3)C2)cs1` (stereo unspecified) it is 31.1%; for `CCOc1ncccc1NC(=O)c1cccs1` it is -10.9%.
For `Cc1ccc(C(CNC(=O)c2cc(=O)c3ccccc3[nH]2)N(C)C)cc1` (stereo unspecified), the INHIBITION is -5.22%.
Turning to `CS(=O)(=O)CCC(=O)N1C[C@H]2CC[C@@H](C1)N(Cc1ccccn1)C2=O`, the INHIBITION was 5.38%.
The figure for `O=C(c1ncccn1)N1CCC[C@]2(C[C@H](OCC3CC3)CO2)C1` is 40.4%; for `CCCc1nc(CN2CCOC(CNc3cccnn3)C2)cs1` (stereo unspecified) it is 58.9%.
Regarding `COc1ccc(F)cc1C(=O)N1CCCC(CNS(C)(=O)=O)C1` (stereo unspecified), the INHIBITION amounted to -38.7%.
Turning to `COc1cccc(CN2CCCCCC2c2cccc(F)c2)c1O` (stereo unspecified), the INHIBITION is -0.29%.
Regarding `CSc1ncccc1C(=O)N1C[C@@H]2CC[C@H]1CN(C(=O)N(C)C)C2`, the INHIBITION came out at 30.3%.
Consider `Cc1ncccc1O[C@H]1CCN(C(=O)c2cccs2)CC[C@@H]1O`, for which the INHIBITION is recorded as 23.3%.
The figure for `CN1C[C@H]2N(c3ncccn3)CCC[C@@]2(C(=O)NCC2CC2)C1` is 67.5%.
The figure for `COCCNc1ccc(CC2CCCN(c3ncccn3)C2)nn1` (stereo unspecified) is 28.05%; for `Cn1cncc1CN1C[C@@H]2OCCN(c3ncccn3)[C@@H]2C1` it is 63.7%.
The figure for `Cc1csc(N2CCCN(C(=O)Cn3cncn3)CC2)n1` is -52.5%; for `CCC(=O)N1CCCCC1c1nc(O)c2c(n1)CN(S(C)(=O)=O)CC2` (stereo unspecified) it is 10.9%.
For `COc1ccc(C(C)Nc2ncnc3c2NC(=O)CN3)cc1` (stereo unspecified), the INHIBITION is recorded as 8.49%.
The figure for `Cc1nc(CN2CCc3ncnc(C4CC4)c3CC2)cs1` is 15.9%; for `Cc1cn[nH]c1C1COCCN1Cc1cscn1` (stereo unspecified) it is 25.85%.
For the compound `CC(=O)N1CCCN(C(=O)NCCOc2ccc3c(c2)CCC3)CC1`, the INHIBITION is 35.15%.
The figure for `O=C1NC2(CCN(Cc3ccccc3Cl)CC2)CC1c1ccccc1` (stereo unspecified) is 68.4%; for `CC(C)Oc1ncnc2c1CCN(Cc1cccs1)CC2` it is 40.7%; for `c1ccc(NCc2ccsc2)c(Cn2cncn2)c1` it is 3.41%.
Regarding `COc1cccc2cc(CNC(=O)N3CCCC(O)C3)oc12` (stereo unspecified), the INHIBITION was 42.7%.
The figure for `CCOC(=O)CC(c1cccc(OC)c1OC)c1c(C)[nH][nH]c1=O` (stereo unspecified) is 3.6%.
With `COCCN1CCC2(CC1)CC(N1CCOCC1)c1ccc(C)cc12` (stereo unspecified), the INHIBITION amounted to 48.4%.
The figure for `CNC(=O)CN(C)C(=O)Cc1csc(C(C)C)n1` is 12.3%; for `CC(=O)c1c(C)nn(CC(=O)N2Cc3cnc(C(C)(C)C)nc3C2)c1C` it is -10.4%; for `c1ccc(Cn2cc3c(n2)C(CNCC2CCOCC2)OCC3)nc1` (stereo unspecified) it is -7.7%.
With `O=C(C[C@@H]1COC[C@H]2CN(C3CCCC3)C[C@@H]12)NCc1cccnc1`, the INHIBITION was 20.6%.
Take `NC(=O)C1CCCN(c2ccc(CNC(=O)c3cnsn3)cc2)C1` (stereo unspecified): the INHIBITION came out at 60.5%.
The figure for `O=C(c1cccc(F)c1)N(CCCO)S(=O)(=O)c1cccs1` is -38.8%.
The figure for `COC(=O)CC1CSCCN1C(=O)CCc1c(C)nn(C)c1C` (stereo unspecified) is 19.8%; for `CS(=O)(=O)N1Cc2ccccc2C2(CCN(C(=O)c3ccno3)CC2)C1` it is 55.7%.
The figure for `COc1ccccc1-c1csc(NC(=O)N2CCN(C)CC2C)n1` (stereo unspecified) is -9.08%.
In the case of `CC(C)NC(=O)C1CN(C(=O)CCc2ccccc2)CC12CCOCC2` (stereo unspecified), the INHIBITION is recorded as 20.9%.
For `Cc1cc(CCC(N)=O)cc(C2CCCN2Cc2ccccn2)n1` (stereo unspecified), the INHIBITION amounted to 18.3%.
The figure for `CCC[C@H]1CN(Cc2ccc(N(C)C)nc2)C[C@@H]1NC(=O)CCOC` is 62.2%; for `CSCc1cc(F)ccc1CNCc1ncc[nH]1` it is 63.3%; for `CCNC(=O)[C@@H]1C[C@H](N)CN1Cc1ccc(Sc2ccc(C)cc2)o1` it is 67.5%.
Take `NC(=O)NC(=O)C(c1ccccc1)N1CCN(Cc2ccc(Cl)s2)CC1` (stereo unspecified): the INHIBITION is recorded as 50.4%.
The figure for `CC(=O)N1CCC2(CC1)C(=O)N(CC1CCN(C)CC1)c1ccccc12` is -4.82%; for `NC(=O)c1nc(COc2ccc3c(c2)OCO3)no1` it is -83.7%.
With `Fc1cc(Oc2ccc(C(F)(F)F)cn2)cc(F)c1CN1CCCC1`, the INHIBITION was found to be 78.9%.
The figure for `O=C(NC1=NCCCN1c1ccc(Cl)cc1)c1cccc(Cl)c1` is 15.1%.

Values taken from ChEMBL document CHEMBL4513216, “Probing the Open Global Health Chemical Diversity Library for Multistage-Active Starting Points for Next-Generation Antimalarials” (ACS Infect Dis, 2020).
